Screening results deposited in PubChem BioAssay by National Center for Advancing Translational Sciences (NCATS).
The list is not random: actives were taken first. Their share in the collection is about 16%.
DT40 TDP1 CPT = qHTS for Inhibitors of human tyrosyl-DNA phosphodiesterase 1 (TDP1): qHTS in cells in presence of CPT; chicken DT40 Tdp1-/-;hTDP1 cells + 20 nM CPT, ATP luminescence, 48 h; Potency, µM (highest dose often 46.2 µM), without a hit: top-dose activity change, negative = growth inhibition, hits mostly inhibitors; 420,000 compounds, 12% hits; AID 686979, 2013; further: potency means the concentration at half of the fitted maximal effect; on the % scale 0 is the no-effect control and ±100 the full control effect; nearly all actives have a fitted effect of over 55% in size
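Chicken DT40 Tdp1-/- cells complemented with human TDP1, 400 cells/well, exposed to compounds plus 20 nM camptothecin for at least 48 h at 37 C; viability read as ATP content by CellTiter-Glo luminescence.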
uPA generation = qHTS for Inhibitors of Cell Surface uPA Generation | AID 540303, 2011 | 330,000 compounds, 0.31% hits | Potency, µM (top dose mostly 38.3 µM), for inactives: top-dose activity change, negative = inhibition, actives largely listed as inhibitors | cell surface uPA generation assay, qHTS; active means well fitted inhibition curve with a large enough effect; inconclusive means small, poorly fitted or top-dose-only effect; inactive means no such curve, though single readings can be large or run the other way; tested in mouse RAW 264.7 cells; further: potency means the concentration at half of the fitted maximal effect; on the % scale 0 is the no-effect control and ±100 the full control effect; nearly all actives have a fitted effect of over 55% in size
DT40 TDP1 no CPT = qHTS for Inhibitors of human tyrosyl-DNA phosphodiesterase 1 (TDP1): qHTS in cells in absence of CPT; DT40 Tdp1-/- hTDP1 cells, no CPT, ATP luminescence, 48 h; Potency, µM (series often up to 46.2 µM), without a hit: at the top dose activity change, negative = growth inhibition, most hits filed as inhibitors; 420,000 compounds, 15% hits; AID 686978, 2013; further: potency means the concentration at half of the fitted maximal effect; on the % scale 0 is the no-effect control and ±100 the full control effect; nearly all actives have a fitted effect of over 55% in size
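Growth of hTDP1-complemented DT40 Tdp1-knockout cells is measured by ATP luminescence after at least 48 hr compound exposure at 37 °C, with DMSO substituting for the 20 nM CPT used in the parallel screen.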
TDP1 block = qHTS Assay for Inhibitors of Tyrosyl-DNA Phosphodiesterase (TDP1). recombinant TDP1, AlphaScreen DNA substrate cleavage. Potency, µM (series often up to 130 µM), inactives show top-dose activity change, negative = inhibition, most hits filed as inhibitors. 350,000 compounds, 0.28% hits; further: potency means the concentration at half of the fitted maximal effect; on the % scale 0 is the no-effect control and ±100 the full control effect; nearly all actives have a fitted effect of over 40% in size
Target sequence (Q9NUW8 whole entry, looked up): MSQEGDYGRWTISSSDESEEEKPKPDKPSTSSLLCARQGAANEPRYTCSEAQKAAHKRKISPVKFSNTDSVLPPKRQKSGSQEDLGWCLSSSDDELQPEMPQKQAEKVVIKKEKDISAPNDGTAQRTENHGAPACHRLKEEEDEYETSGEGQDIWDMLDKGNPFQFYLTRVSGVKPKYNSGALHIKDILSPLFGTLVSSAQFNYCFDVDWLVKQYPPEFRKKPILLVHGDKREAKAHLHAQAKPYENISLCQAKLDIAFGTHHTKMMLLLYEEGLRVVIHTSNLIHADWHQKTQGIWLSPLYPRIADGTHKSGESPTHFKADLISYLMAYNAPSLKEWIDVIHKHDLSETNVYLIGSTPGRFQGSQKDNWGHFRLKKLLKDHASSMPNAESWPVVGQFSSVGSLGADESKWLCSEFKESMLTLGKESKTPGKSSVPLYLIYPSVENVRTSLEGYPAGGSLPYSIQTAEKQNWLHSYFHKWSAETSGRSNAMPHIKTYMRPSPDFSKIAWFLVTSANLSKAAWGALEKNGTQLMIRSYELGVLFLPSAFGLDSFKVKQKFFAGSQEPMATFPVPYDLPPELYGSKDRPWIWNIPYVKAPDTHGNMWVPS
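Recombinant human Tdp1 (E. coli-expressed, 1 nM final) preincubated with compounds 15 min at room temperature, then 5'-biotin/3'-phosphotyrosine-FITC DNA substrate (15 nM final) added for 5 min. AlphaScreen beads (10 ug/ml final) added 10 min; cleavage lowers signal.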
miR-21 act = qHTS Assay for Modulators of miRNAs and/orActivators of miR-21; HeLa miR-21 FLuc reporter, luciferase, 48 h; Potency, µM (highest dose often 38.3 µM), for inactives: top-dose activity change, positive = activation, actives largely listed as activators; 340,000 tested, under 10 active; AID 2288, 2010;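 further: % of control where 0% means no effect; miR-21 action dims this reporter so a rising signal means less miR-21 action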
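Luminescence from a firefly luciferase reporter carrying a miR-21 binding site downstream, stably expressed under a CMV promoter in HeLa cells that make miR-21 endogenously, reports miRNA modulation after 48 h compound exposure up to approximately 40uM final.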
* marks the source's active call; other numbers are inactive results; ? = inconclusive; · = not tested or not shown; [ ] = dose if it differs, or a comment. Unless noted, the call rests on the fitted dose curve; in most records, active means well fitted curve in the direction sought with a large enough effect; inconclusive means small, poorly fitted or top-dose-only effect, or another doubt; inactive means no such curve, though single readings can be large; an effect the other way counts as inactive or inconclusive.

SMILES	DT40 TDP1 CPT	uPA generation	DT40 TDP1 no CPT	TDP1 block	miR-21 act
Cc1ccc(NC(=O)N2CCCN(Cc3ccc(F)cc3)C2)cc1C	?	-2%	?	2%	-18%
Cc1ccc(N(CC(=O)NC2CCCCC2C)S(=O)(=O)c2c(C)noc2C)cc1 (stereo not given)	-21%	-3%	-3%	5%	-1%
CCOC(=O)N1CCN(S(=O)(=O)c2ccc(OC)c(Cl)c2)CC1	-8%	-1%	-23%	1%	-10%
O=C(NC(NC1CCS(=O)(=O)C1)C(Cl)(Cl)Cl)c1ccc(Br)cc1 (stereo not given)	8.2µM*	-2%	7.3µM*	-2%	17%
Cn1c(=O)c2c(nc(OCc3cccnc3)n2Cc2c(F)cccc2Cl)n(C)c1=O	?	1%	?	5%	-13%
CCOC(=O)c1c(S(=O)(=O)N2CCCC(C(=O)Nc3cccc(Cl)c3)C2)c(C)n(C)c1C (stereo not given)	9.2µM*	·	?	0%	23%
COC(=O)c1ccc(COc2ccc3c4c(c(=O)oc3c2)CCC4)o1	-6%	1%	-17%	7%	2%
COc1ccc(CCNC(=O)c2ccc(Cl)cc2Cl)cc1OC	-12%	9%	3%	3%	-8%
O=S(=O)(c1ccc(N2CCCC2)nc1)N1CCCC1	-6%	7%	-11%	-8%	2%
C(=Nc1ccc2ccccc2n1)c1cccnc1	?	·	-11%	·	·
c1ccc(N(c2ccccc2)c2nc(N3CCOCC3)nc(N3CCOCC3)n2)cc1	·	·	·	3%	-1%
O=C(OCc1ccccc1)N1C[C@H](O)[C@H](O)C[C@@H]1c1c(Cl)cccc1Br	-17%	·	-13%	·	·
O=C1CSC(c2ccccc2)N1c1nnc(C23CC4CC(CC(C4)C2)C3)s1 (stereo not given)	·	·	·	3%	0%
Cc1ccc(Cl)cc1S(=O)(=O)N1CCC(C(=O)NC2CCN(Cc3ccccc3)CC2)CC1	?	0%	15µM*	0%	17%
Cc1ccc(C(=O)N/N=C\c2ccc([N+](=O)[O-])o2)cn1	?	-14%	12µM*	0%	?
Cc1ccc(/C=N/NC(=O)c2cc(-c3ccncc3)nc3ccccc23)o1	2.9µM*	-13%	2.6µM*	6%	11%
O=C(c1cccs1)N1C[C@@H](O)[C@H](n2cc(-c3ccc(F)cc3)nn2)C[C@@H]1c1ccccc1	18µM*	·	16µM*	·	·
O=C(NCCCO)NC12CC3CC(CC(C3)C1)C2	-24%	·	-11%	8%	-11%
O=C(Nc1ccc(Cl)cc1)N1CCCN(Cc2ccccc2F)C1	25µM*	·	?	4%	-5%
COc1cc(-c2nnc(SCC(=O)N3c4ccccc4Sc4ccccc43)o2)cc(OC)c1OC	?	0%	8.2µM*	2%	-1%
O=C(CNC(=O)Cc1ccccc1)NCC(=O)OCC(=O)c1ccc(F)cc1	0%	·	-2%	3%	-2%
CCCCCCN1C[C@H](O)[C@@H](n2cc(C3CC3)nn2)C[C@@H]1c1ccccc1	?	·	23µM*	·	·
O=C(NCc1ccccc1)C(=O)Nc1c2c(nn1-c1ccccc1)CSC2	16µM*	·	18µM*	8%	-1%
O=C(CC1(O)C(=O)N(Cc2ccccc2)c2ccccc21)c1ccc2c(c1)OCO2 (stereo not given)	?	3%	?	4%	1%
CCN(C[C@H]1N[C@@](CC)(C(=O)OC)[C@H]2C(=O)N(Cc3ccccc3)C(=O)[C@@H]12)S(=O)(=O)c1ccc(-c2ccccc2)cc1	?	-6%	?	2%	·
SMILES	DT40 TDP1 CPT	uPA generation	DT40 TDP1 no CPT	TDP1 block	miR-21 act
COc1ccc2cc(/C=N/NC(=O)CN(c3ccccc3C)S(=O)(=O)c3ccccc3)c(Cl)nc2c1	2.9µM*	4%	6.5µM*	6%	-2%
COc1ccccc1CNC(=O)C(CC(C)C)N1Cc2ccccc2C1=O (stereo not given)	9.2µM*	·	21µM*	-1%	-1%
CCOc1ccccc1Nc1sc(C(=O)c2ccc(Cl)cc2)c(N)c1C(=O)NCCc1ccccc1	4.6µM*	·	21µM*	7%	0%
CC(=O)Nc1ccccc1-c1nc2ccccc2n(C(C)C(=O)Nc2cc(Cl)ccc2C)c1=O (stereo not given)	?	·	26µM*	6%	-12%
N#Cc1ccc2[nH]cc(C3c4cc(F)ccc4C=C(c4ccsc4)N3c3ccc(C#CCCO)cc3)c2c1 (stereo not given)	?	·	18µM*	·	·
CN(C)c1ccc(/C=C2\C=Cc3ccccc32)cc1	-26%	·	?	·	·
CCOc1cccc2sc(N(CCN(CC)CC)C(=O)c3ccc(S(=O)(=O)N4CCCC4)cc3)nc12	?	6%	?	5%	-1%
COC(=O)CCC[C@H]1CC2(C[C@H](CCCO[Si](C)(C)C(C)(C)C)N1C(=O)OC(C)(C)C)OCCO2	?	-4%	18µM*	0%	·
O=C(Nc1ccc(N2CCOCC2)cc1)c1ccc2nc(-c3ccco3)c(-c3ccco3)nc2c1	-26%	·	?	6%	0%
C/C=C(/C)C(=O)O[C@@H]1[C@H](OC(C)=O)c2c(ccc3ccc(=O)oc23)OC1(C)C	?	5%	16µM*	-4%	-19%
CCCCn1c(-c2ccc(F)c(F)c2)nc2cc3[nH]c(=O)c(C(C)C)nc3cc21	21µM*	-1%	21µM*	·	13%
Cc1ccc(S(=O)(=O)NCc2ccc(C(=O)N3CCN(Cc4ccccc4)CC3)cc2)cc1	?	-9%	?	0%	25%
COCCCNC(=O)c1c(N)n(/N=C/c2cccnc2)c2nc3ccccc3nc12	?	-1%	6.5µM*	7%	1%
CCC(C)C(=O)Nc1nc(C)c(-c2csc(Nc3ccc(Cl)cc3)n2)s1 (stereo not given)	16µM*	-10%	9.2µM*	6%	24%
CC[C@H](C)[C@@H](CNC)NC[C@@H](Cc1ccc(O)cc1)NCC(C)(C)C	?	-10%	-29%	·	2%
Cc1ccc(CCNS(=O)(=O)c2ccc3c(c2)C(C(C)C)C(=O)N3)cc1 (stereo not given)	?	·	21µM*	3%	-7%
O=C(Nc1ccc(N2CCN(C(=O)c3ccccc3)CC2)cc1)c1ccc(Br)o1	16µM*	9%	?	4%	16%
